Source: PubChem BioAssay
Shown is part of a subset that was picked to be rich in hits.
EZH2 inh: inhibitors of human EZH2/PRC2 methyltransferase. inhibition, % at 12.5 µM. actives 0.35% (n = 57,000). Q15910. AID 651548. PRC2 H3K27 methylation, DELFIA TRF, 1 h;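 active = mean inhibition of replicates at least 50% and every single replicate also reaching 50%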;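 note: dimethyl H3K27 on biotinylated H3 21-44 peptide detected by antibody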
Numbers stand for hits; i = inactive.

SMILES	EZH2 inh
CCC(=O)N1CCc2cc(S(=O)(=O)NC(CC(C)C)C(=O)NC3CCCC3)ccc21 (configuration not stated)	i
CC(Oc1cccc(NC(=O)c2ccccc2Cl)c1)C(=O)c1ccc(Cl)cc1 (configuration not stated)	i
C[C@@H]1CC[C@]2(C)[C@H](CC[C@@H](O)[C@]2(C)O)[C@@]1(C)CC/C(=C/CO)CO	87.4
CCc1ccnc(NC(=O)CC2(CC(=O)O)CCCCC2)c1	i
CC1(CO)CC(O)CC2(C)C3=C(CCC12)C(=O)OC3 (configuration not stated)	i
C=CC(C)(O)CC/C=C(\C)C(=O)OCC1CCC2C(C(=O)O)=COC(OC3OC(CO)C(O)C(O)C3O)C12 (configuration not stated)	i
Cc1cc(C(F)(F)F)nc(SCC(=O)Nc2cc(C(F)(F)F)ccc2Cl)n1	i
CCOC(=O)c1ccc(NC(=O)CSc2nc(C)cc(C(F)(F)F)n2)cc1	i
COC(=O)COc1cccc(NC(=O)c2ccc(Br)cc2)c1	i
CCOc1cc(/C=C2\SC(=S)NC2=O)cc(Cl)c1OC(=O)c1ccc(OC)cc1	67
N#Cc1ccc(/C=N/NC(=O)CCCCCC(=O)O)cc1	i
C/C=C/[C@H](CC(=O)N1Cc2ccccc2C[C@H]1CO)[Si](C)(C)c1ccc(OC)cc1	57
C=C1C(O)CC2C(C(=O)OC)=CO[C@@H](O[C@@H]3O[C@H](CO)[C@@H](O)[C@H](O)[C@H]3O)C12 (some centres not stated)	i
COc1ccc(NC(=O)CSc2nnc3sc4ccccc4n23)cc1	i
CC1(C)CC[C@]2(C(=O)O[C@@H]3O[C@H](CO)[C@@H](O)[C@H](O)[C@H]3O)CC[C@]3(C)C(=CCC4[C@@]5(C)CC[C@H](O[C@@H]6O[C@H](C(=O)O)[C@@H](O[C@@H]7O[C@H](CO)[C@@H](O)[C@H](O)[C@H]7O)[C@H](O)[C@H]6O[C@@H]6O[C@H](CO)[C@@H](O)[C@H](O)[C@H]6O)C(C)(C)C5CC[C@]43C)C2C1 (some centres not stated)	i
O=C(CSc1nnc(Nc2ccccc2)n1-c1ccccc1)Nc1ccccc1Cl	i
Cc1ccc(C(=O)COc2cccc(NC(=O)c3ccc(Br)cc3)c2)cc1C	i
COc1ccc(-c2nc(SCC(=O)Nc3cccc(C(F)(F)F)c3)n[nH]2)cc1	i
COc1cccc(C#Cc2cnc3c(c2)C(=O)N([C@@H](C)CO)C[C@@H](C)[C@@H](CN(C)C(=O)C2CCCCC2)O3)c1	i
O=C(O)Cc1cccc(OCCCN(Cc2cccc(C(F)(F)F)c2Cl)CC(c2ccccc2)c2ccccc2)c1	85
C[C@@H]1CN([C@H](C)CO)S(=O)(=O)c2ccc(C#CC3CC3)cc2O[C@H]1CN(C)Cc1cccc(F)c1	i
COC(=O)C1=COC(O[C@@H]2O[C@H](CO)[C@@H](O)[C@H](O)[C@H]2O)[C@@H]2[C@@](C)(O)[C@@H](OC(=O)/C=C\c3ccccc3)C[C@]12O (some centres not stated)	i
C[C@@H]1O[C@@H](OC[C@H]2O[C@@H](Oc3ccc(O)cc3)[C@H](O)[C@@H](OC(=O)c3ccc(O)cc3)[C@@H]2O)[C@H](O)[C@H](O)[C@H]1O	i
CC(=O)c1ccc(O[C@@H]2O[C@H](CO)[C@@H](O)[C@H](O)[C@H]2O)c(/C=C/C(C)(C)O)c1	i
CC1CC(=O)[C@]2(C)CC[C@]3(C)C(C(=O)C(O)C4[C@@]5(C)CC[C@H](O)C(C)(C(=O)O)C5CC[C@]43C)C2C1C (some centres not stated)	70.5
